19 compounds from PubChem BioAssay (NCI) can be followed below.

Among the test systems are SW-620 colon; MCF7 breast; HCT-116 colon; HCC-2998 colon; KM12 colon; BT-549 breast; MDA-MB-435 melanoma.
Common to all, as to assay: NCI-60 one-dose screen, 48 h (100 = growth as untreated, 0 = no growth, -100 = all killed)
What all share (conditions): 10 µM unless noted

This is part of a sample that, as a whole, favours compounds with a hit. Of some 83,000 tested, about 20% had one in any assay.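 Note: values are percent growth. 100 is the growth of untreated cells, values between 100 and 0 indicate rising inhibition; between -100 and 0 indicates cell death.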 A number with no mark means an inactive call. The source made the active and inactive calls. How the source made its calls: active means growth percent below 10; inactive means the rest.

With `O=C(Nc1cccc2[nH]c(C(F)(F)F)nc12)c1cc(Cl)ccc1Cl`, the growth is 42.4% in the assay on SW-620 colon; 16.7% in the assay on MCF7 breast; 25.7% with HCT-116 colon; 33.8% with HCC-2998 colon; 20% with KM12 colon.
As for `Cc1ccc(S(=O)(=O)Nc2sccc2-c2nc(-c3ccccc3)no2)cc1`, the growth was 92.5% with BT-549 breast; 97% in the assay with SW-620 colon; 93.1% with MCF7 breast; 85.9% in the assay with HCT-116 colon; 97.8% with HCC-2998 colon; 90.1% in the assay on KM12 colon.
As for `C=C(C)[C@@H]1CC[C@]2(CN)CC[C@]3(C)[C@H](CC[C@@H]4[C@@]5(C)CCC(N)[C@@](C)(CO)[C@@H]5CC[C@]43C)[C@@H]12` (stereo partly drawn), the growth in the assay on MDA-MB-435 melanoma is -86.7% (active); with SW-620 colon, -76.5% (active); in the assay on MCF7 breast it was -72.2% (active); with HCC-2998 colon, -53.6% (active); in the assay on KM12 colon it was -72.1% (active).
On to `Cc1cc(N(CCCNc2ccnc3cc(Cl)ccc23)Cc2ccccn2)nc(N2CCCC2)n1`, for which the growth in the assay with BT-549 breast was 91.7%; with MDA-MB-435 melanoma, 86.7%; with SW-620 colon, 70.5%; in the assay on HCT-116 colon, 50.3%; in the assay on HCC-2998 colon, 89.2%; with KM12 colon, 82.8%.
With `CCCn1nc(-c2ccccc2)c2c(-c3ccccc3)onc2c1=O`, the growth in the assay on BT-549 breast is 71.5%; with SW-620 colon it was 43.5%; in the assay with MCF7 breast, 40.9%; in the assay on HCT-116 colon, 58.9%; in the assay on HCC-2998 colon it was 85.3%.
In the case of `COc1ccc(NC(=O)C(=O)c2c[nH]c3ccc(F)cc23)cc1`, the growth with MDA-MB-435 melanoma is 95.5%; with SW-620 colon, 99.9%; in the assay on MCF7 breast, 86.3%; in the assay with HCT-116 colon, 79.1%; with HCC-2998 colon, 109%; in the assay on KM12 colon, 94.5%.
Consider `Cn1c(NCCc2ccc(O)c(O)c2)nc2c1c(=O)n(Cc1ccc(Cl)cc1)c(=O)n2C`, for which the growth was 71.6% in the assay on BT-549 breast; 76.3% with MDA-MB-435 melanoma; 75.9% in the assay with SW-620 colon; 75.3% in the assay on MCF7 breast; 71.4% in the assay on HCT-116 colon; 89.3% with HCC-2998 colon. For the same compound, the growth with KM12 colon was 79.6%.
On to `COc1cc(NC(=O)c2cccc(-c3cc(=O)c4c(O)c(OC)c(OC)cc4o3)c2)cc(OC)c1OC`, for which the growth with BT-549 breast was 7% (active); in the assay with MDA-MB-435 melanoma it was 65.4%; with SW-620 colon it was 73.3%; in the assay with HCT-116 colon, 44.8%; with HCC-2998 colon it was 66%; in the assay on KM12 colon it was 53.9%.
On to `CN1CCN(C(=O)[C@@]2(C)CC[C@]3(C)CC[C@]4(C)C(=CC[C@@H]5[C@@]6(C)C/C(=C/c7ccncc7)C(=O)C(C)(C)[C@@H]6CC[C@]54C)[C@@H]3C2)CC1`, for which the growth was 55.6% in the assay with BT-549 breast; 44.6% in the assay on MDA-MB-435 melanoma; 31.6% with SW-620 colon; 23.3% in the assay with MCF7 breast; 58.1% in the assay on HCC-2998 colon; 36.6% in the assay on KM12 colon.
Consider `Fc1ccc(Nc2nc3nonc3nc2Nc2ccc(F)cc2)cc1`, for which the growth with MDA-MB-435 melanoma was 5.74% (active); in the assay with SW-620 colon, 9.46% (active); with MCF7 breast, 3.66% (active); in the assay with HCC-2998 colon, 13.1%.
Turning to `CCCc1nc2ccccn2c1Nc1ccc(C(=O)NO)cc1`, the growth in the assay with MDA-MB-435 melanoma was 90.2%; in the assay with SW-620 colon, 86.3%; with MCF7 breast, 79.6%; with HCT-116 colon, 85.4%; in the assay with HCC-2998 colon, 91.4%.
On to `Cc1cc(N(CCCNc2ccnc3cc(Cl)ccc23)Cc2ccccn2)nc(N2CCOCC2)n1`, for which the growth is 90.5% with BT-549 breast; 111% in the assay on MDA-MB-435 melanoma; 83.5% in the assay with SW-620 colon; 87% with MCF7 breast; 57.9% in the assay on HCT-116 colon; 105% with HCC-2998 colon. In the assay on KM12 colon, the growth was 103%.
For the compound `C[C@@H](C[C@H](CCOCc1cccnc1)c1ccccc1)c1cc2ccccc2o1`, the growth is 102% with BT-549 breast; 103% in the assay with MDA-MB-435 melanoma; 91.6% in the assay on SW-620 colon; 106% in the assay with MCF7 breast; 101% with HCC-2998 colon; 88% in the assay on KM12 colon.
As for `COc1cc2oc(-c3cccc(C(=O)Nc4ccc(C)cc4)c3)cc(=O)c2c(OC)c1OC`, the growth with BT-549 breast is 36.6%; with MDA-MB-435 melanoma, 27.9%; in the assay with SW-620 colon it was 59.5%; with MCF7 breast, 24.5%; in the assay with HCC-2998 colon it was 49.9%; with KM12 colon it was 33%.
For `CS(=O)(=O)c1ccc(-c2[nH]c3ccc(F)cc3c2/C=N/O)cc1`, the growth in the assay with MDA-MB-435 melanoma is 99.6%; with SW-620 colon it was 110%; in the assay on MCF7 breast, 82.9%; in the assay with HCT-116 colon it was 87.9%; in the assay on HCC-2998 colon it was 110%; with KM12 colon it was 101%.
As to `COc1ccc(C(=O)/C=C/c2cc3c(c(OC)c2)OCC(=O)N3)cc1`, the growth is 26.2% in the assay with MDA-MB-435 melanoma; 14.7% with SW-620 colon; 31.5% in the assay with MCF7 breast; 11.8% in the assay with HCT-116 colon; 67.9% in the assay with HCC-2998 colon; 14.7% with KM12 colon.
In the case of `C=C1c2c(C)nn(-c3ccc(S(N)(=O)=O)cc3)c2N(C)C23CC1C1(C)c4c(C)nn(-c5ccc(S(N)(=O)=O)cc5)c4N(C)C(C)(CC12)C3` (stereo not drawn), the growth in the assay with BT-549 breast was 49.6%; in the assay with MDA-MB-435 melanoma it was 32.9%; in the assay on SW-620 colon, 39.2%; with HCT-116 colon, 14.4%; in the assay with HCC-2998 colon it was 47%.
Regarding `CC(C)OC(=O)OCOP(=O)(OCOC(=O)OC(C)C)C1CCCN(O)C1=O` (stereo not drawn), the growth is 47.3% with MDA-MB-435 melanoma; 32.3% with SW-620 colon; 31.9% in the assay with MCF7 breast; 13.4% in the assay on HCT-116 colon; 23.7% with HCC-2998 colon; 9.54% (active) in the assay with KM12 colon.
As for `Cc1nc(C)c(-c2nn3c(-c4cccc(F)c4)nnc3s2)s1`, the growth in the assay on MDA-MB-435 melanoma is 95.2%; in the assay on SW-620 colon it was 96.8%; in the assay on MCF7 breast, 99.8%; with HCC-2998 colon, 105%; in the assay on KM12 colon, 99%.
